Laboratory results published in PubChem BioAssay AID435017 (Vanderbilt High Throughput Screening Facility, 2010).
Entries with a potency or affinity are not part of this list. Calls of active or inactive are those of the source.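 How the source made its calls: active means compounds with a dose-dependent response across tested concentrations; inactive means the rest.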

What follows are compounds tested against ATP-sensitive inward rectifier potassium channel 1 (Homo sapiens) (UniProt P48048) (assay: Kir1.1 channel inhibitor analog potency – cell-based, thallium flux, analog library, SAR follow-up (AID 435017)). Details: Tet-inducible ROMK, thallium flux fluorescence; series mostly up to 10 µM; normalised thallium flux, lower = inhibition: at the top concentration.
Sequence of ATP-sensitive inward rectifier potassium channel 1 (Homo sapiens) (P48048 whole entry, looked up): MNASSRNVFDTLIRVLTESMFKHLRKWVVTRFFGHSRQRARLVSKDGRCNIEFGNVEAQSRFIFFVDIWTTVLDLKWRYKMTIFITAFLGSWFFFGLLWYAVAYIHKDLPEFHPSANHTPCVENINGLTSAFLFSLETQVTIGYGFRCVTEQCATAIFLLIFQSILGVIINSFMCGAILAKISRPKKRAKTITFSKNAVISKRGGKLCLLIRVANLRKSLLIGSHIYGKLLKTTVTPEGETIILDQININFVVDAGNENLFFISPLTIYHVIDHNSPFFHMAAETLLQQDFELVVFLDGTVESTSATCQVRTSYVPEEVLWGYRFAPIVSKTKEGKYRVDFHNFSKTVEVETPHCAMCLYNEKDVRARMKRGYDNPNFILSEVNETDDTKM
With `CN(C)S(=O)(=O)c1ccc2nc(COCc3nc4ccc(S(=O)(=O)N(C)C)cc4[nH]3)[nH]c2c1` the “normalised thallium flux, lower = inhibition” value was 89% (inactive). `O=[N+]([O-])c1ccc2nc(COCc3nc4ccccc4[nH]3)[nH]c2c1` was tested, and the “normalised thallium flux, lower = inhibition” value was 89% [at 3.33 µM] (inactive). `CS(=O)(=O)c1ccc(CN2CCOCCOCCN(Cc3ccc(S(C)(=O)=O)cc3)CCOCC2)cc1` was tested, and the “normalised thallium flux, lower = inhibition” value was 68% [at 100 µM] (inactive). In the case of `O=S(=O)(c1ccc(CN2CCOCCOCCN(Cc3ccc(S(=O)(=O)C(F)(F)F)cc3)CCOCC2)cc1)C(F)(F)F`, the “normalised thallium flux, lower = inhibition” value is reported as 65% [at 100 µM] (inactive). In the case of `COCCN(CCOC)Cc1ccc([N+](=O)[O-])cc1`, the “normalised thallium flux, lower = inhibition” value is reported as 71% [at 100 µM] (inactive). With `Fc1ccc2nc(COCc3nc4ccc(F)cc4[nH]3)[nH]c2c1` the “normalised thallium flux, lower = inhibition” value was 84% (inactive). For `c1ccc2[nH]c(COCc3nc4ccccc4[nH]3)nc2c1`, the “normalised thallium flux, lower = inhibition” value was 89% (inactive). For `O=C(Nc1ccc([N+](=O)[O-])cc1)N1CCOCCOCCN(C(=O)Nc2ccc([N+](=O)[O-])cc2)CCOCC1`, the “normalised thallium flux, lower = inhibition” value was 80.7% (inactive). For `O=C(c1ccc([N+](=O)[O-])cc1)N1CCOCCOCCN(C(=O)c2ccc([N+](=O)[O-])cc2)CCOCC1`, the “normalised thallium flux, lower = inhibition” value was 80.9% (inactive). In the case of `O=[N+]([O-])c1ccc(CN2CCOCCOCCN(Cc3ccc([N+](=O)[O-])cc3Cl)CCOCC2)c(Cl)c1`, the “normalised thallium flux, lower = inhibition” value is reported as 52% [at 100 µM] (inactive). `O=[N+]([O-])c1ccc(CN2CCOCCOCCN(Cc3ccc([N+](=O)[O-])cc3[N+](=O)[O-])CCOCC2)c([N+](=O)[O-])c1` was tested, and the “normalised thallium flux, lower = inhibition” value was 78.6% (inactive). With `Fc1ccc(CN2CCOCCOCCN(Cc3ccc(F)c(F)c3)CCOCC2)cc1F` the “normalised thallium flux, lower = inhibition” value was 20% [at 100 µM] (inactive). `O=[N+]([O-])c1cccc(CN2CCOCCOCCN(Cc3cccc([N+](=O)[O-])c3)CCOCC2)c1` was tested, and the “normalised thallium flux, lower = inhibition” value was 11% [at 100 µM] (inactive). `O=[N+]([O-])c1ccc(S(=O)(=O)N2CCOCCOCCN(S(=O)(=O)c3ccc([N+](=O)[O-])cc3)CCOCC2)cc1` was tested, and the “normalised thallium flux, lower = inhibition” value was 87.3% (inactive).
